Results filed as inconclusive are left out. The source made the active and inactive calls. Unless noted, calls follow the shape of the dose curve; as a rule, active = well fitted curve in the direction sought with a large enough effect in the repeat runs; inconclusive = weak or mixed curves; inactive = no such curve, though single readings can be large; an effect the other way counts as inactive or inconclusive.
Legend:
[1] = qHTS assay to test for compound auto fluorescence at 535 nm (green) in HEK293 cells (AID 720680)
[2] = qHTS assay to test for compound auto fluorescence at 460 nm (blue) in HEK293 cell free culture (AID 720681)
How it was run: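 Compounds were added to cell-free DMEM with 10% FBS and fluorescence read directly. The blue channel used 405 nm excitation and 460 nm emission, with triamterene as the reference fluorophore.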

[3] = qHTS assay to test for compound auto fluorescence at 535 nm (green) in HEK293 cell free culture (AID 720682)
How it was run: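 Steps: dispense DMEM/10% FBS into empty wells; pin in compound or DMSO; measure fluorescence at 485/535 nm. Values are fluorescein equivalents.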

[4] = qHTS assay to test for compound auto fluorescence at 590 nm (red) in HEK293 cell free culture (AID 720683)
How it was run: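 Cell-free wells of DMEM with 10% FBS received compound, and intrinsic fluorescence was read at excitation/emission 540/590 nm. Values expressed as equivalence to Rose Bengal sodium.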

[5] = qHTS assay to test for compound auto fluorescence at 590 nm (red) in HepG2 cell free culture (AID 720684)
How it was run: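 Compounds are added to culture medium (MEM, 10% FBS) lacking cells, then fluorescence is read at excitation 540 nm, emission 590 nm, with Rose Bengal sodium as the equivalency standard.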

[6] = qHTS assay to test for compound auto fluorescence at 535 nm (green) in HepG2 cell free culture (AID 720686)
[7] = qHTS assay to test for compound auto fluorescence at 460 nm (blue) in HepG2 cells (AID 720687)
How it was run: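 HepG2 cells in MEM with 10% FBS, attached overnight at 37 C, were exposed to compound or DMSO for 1 hr at 37 C, 5% CO2. Blue fluorescence was read at 405/460 nm, with triamterene as reference fluorophore.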

[8] = qHTS assay to identify small molecule antagonists of the glucocorticoid receptor (GR) signaling pathway - cell viability counter screen (AID 720693); also: nearly all actives have a fitted effect of over 55% in size
[9] = qHTS assay for identifying genotoxic compounds that show differential cytotoxicity against isogenic chicken DT40 cell lines with known DNA damage response pathways - wild type cell line (AID 743012); also: nearly all actives have a fitted effect of over 60% in size; also: potency is read from the fitted curve at half-maximal effect
How it was run: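 Cells (DT40 wild type, 300/well) are treated with DMSO-dissolved compounds after a ~0.5 h pre-incubation and kept 40 h at 37 C/5% CO2. Viability is then measured by CellTiter-Glo luminescence following 30 min at room temperature.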

[10] = qHTS assay for identifying genotoxic compounds that show differential cytotoxicity against isogenic chicken DT40 cell lines with known DNA damage response pathways - Rad54/Ku70 mutant cell line (AID 743015); also: nearly all actives have a fitted effect of over 60% in size; also: potency is read from the fitted curve at half-maximal effect
[11] = qHTS assay to identify small molecule antagonists of the androgen receptor (AR) signaling pathway - cell viability counter screen (AID 743033; also: nearly all actives have a fitted effect of over 45% in size)
[12] = qHTS assay to identify small molecule antagonists of the androgen receptor (AR) signaling pathway using the MDA cell line - cell viability counter screen (AID 743041; also: nearly all actives have a fitted effect of over 45% in size)
How it was run: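 Same-well cytotoxicity was assessed by CellTiter-Fluor in MDA-kb2 AR-luc cells after 16 h of compound treatment under R1881 agonism.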

[13] = qHTS assay to test for compound auto fluorescence at 460 nm (blue) in HepG2 cell free culture (AID 720685)
How it was run: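 Compound (23 nL) or DMSO pinned into cell-free MEM with 10% FBS; blue fluorescence read at 405/460 nm excitation/emission, expressed as auto-fluorescence equivalency to triamterene.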

[14] = target: Glucocorticoid receptor (Homo sapiens) (UniProt P04150); experiment: qHTS assay to identify small molecule agonists of the glucocorticoid receptor (GR) signaling pathway (AID 720691; active = well fitted activation curve with a large enough effect in the signal ratio in the repeat runs, not every such curve was filed as active; the % refers to the signal ratio)
How it was run: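 Agonist mode in a HeLa line carrying a GRE-controlled beta-lactamase reporter. Compounds act for 18 h at 37 C before a 2 h room-temperature FRET substrate step and fluorescence reading.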

[15] = target: Glucocorticoid receptor (Homo sapiens) (UniProt P04150); experiment: qHTS assay to identify small molecule antagonists of the glucocorticoid receptor (GR) signaling pathway (AID 720692; active = well fitted inhibition curve with a large enough effect in the signal ratio in the repeat runs, not every such curve was filed as active; the % refers to the signal ratio)
How it was run: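 Cells plated, rested 4 h at 37 C/5% CO2; compounds in DMSO pin-transferred; dexamethasone added to 5 nM final; 18 h at 37 C; B/G FRET substrate added, 2 h room temperature; fluorescence measured.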

[16] = qHTS assay for identifying genotoxic compounds that show differential cytotoxicity against isogenic chicken DT40 cell lines with known DNA damage response pathways - Rev3 mutant cell line (AID 743014); also: nearly all actives have a fitted effect of over 55% in size
[17] = target: Androgen receptor (Homo sapiens) (UniProt P10275); experiment: qHTS assay to identify small molecule agonists of the androgen receptor (AR) signaling pathway (AID 743036; active = well fitted activation curve with a large enough effect in the signal ratio in the repeat runs, with a control signal flat, not every such curve was filed as active; the % refers to the signal ratio)
How it was run: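 Reporter line: GeneBLAzer AR-UAS-bla-GripTite (HEK293). Steps: plate cells, 4 h rest, add compounds, 16 h at 37C, add LiveBLAzer B/G substrate, 2 h at RT, read fluorescence.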

[18] = target: Androgen receptor (Homo sapiens) (UniProt P10275); experiment: qHTS assay to identify small molecule agonists of the androgen receptor (AR) signaling pathway using the MDA cell line (AID 743040; also: nearly all actives have a fitted effect of over 20% in size)
How it was run: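 Human breast carcinoma MDA-kb2 reporter cells (MMTV-luc, AR/GR elements) were treated for 16 h at 37C in 0% CO2 following a 5 h settling period. Signal was quantified by ONE-Glo luminescence.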

[19] = target: Androgen receptor (Homo sapiens) (UniProt P10275); experiment: qHTS assay to identify small molecule antagonists of the androgen receptor (AR) signaling pathway using the MDA cell line (AID 743042; also: nearly all actives have a fitted effect of over 55% in size)
How it was run: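 MDA-kb2 breast carcinoma cells carrying MMTV-luciferase (AR/GR responsive) were co-treated with compounds and the agonist R1881 for 16 h at 37C. Inhibition read as ONE-Glo luminescence; CellTiter-Fluor fluorescence measured in parallel for cytotoxicity.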

Measured: Potency

Sequence of Glucocorticoid receptor (Homo sapiens) (P04150 whole entry, looked up): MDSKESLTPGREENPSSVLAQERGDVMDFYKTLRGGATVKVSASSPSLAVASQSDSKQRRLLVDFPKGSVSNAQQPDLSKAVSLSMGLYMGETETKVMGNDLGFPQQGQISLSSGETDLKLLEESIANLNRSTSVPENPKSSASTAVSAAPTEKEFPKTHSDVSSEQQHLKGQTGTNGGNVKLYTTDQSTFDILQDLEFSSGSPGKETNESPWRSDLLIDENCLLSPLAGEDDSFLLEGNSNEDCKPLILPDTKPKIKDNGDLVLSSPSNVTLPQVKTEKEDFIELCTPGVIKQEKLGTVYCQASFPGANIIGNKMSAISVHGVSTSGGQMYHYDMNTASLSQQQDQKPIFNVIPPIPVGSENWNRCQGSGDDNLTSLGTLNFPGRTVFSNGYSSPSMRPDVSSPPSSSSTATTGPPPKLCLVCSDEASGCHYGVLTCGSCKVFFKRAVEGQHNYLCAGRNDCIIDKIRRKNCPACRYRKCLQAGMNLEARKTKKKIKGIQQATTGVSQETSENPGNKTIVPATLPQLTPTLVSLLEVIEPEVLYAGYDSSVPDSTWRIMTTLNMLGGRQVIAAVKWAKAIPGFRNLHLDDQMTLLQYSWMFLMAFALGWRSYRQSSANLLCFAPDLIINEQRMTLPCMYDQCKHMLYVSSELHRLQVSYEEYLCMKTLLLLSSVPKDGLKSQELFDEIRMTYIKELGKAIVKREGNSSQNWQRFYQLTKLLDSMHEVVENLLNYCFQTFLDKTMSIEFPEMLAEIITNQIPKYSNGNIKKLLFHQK
Sequence of Androgen receptor (Homo sapiens) (P10275 whole entry, looked up): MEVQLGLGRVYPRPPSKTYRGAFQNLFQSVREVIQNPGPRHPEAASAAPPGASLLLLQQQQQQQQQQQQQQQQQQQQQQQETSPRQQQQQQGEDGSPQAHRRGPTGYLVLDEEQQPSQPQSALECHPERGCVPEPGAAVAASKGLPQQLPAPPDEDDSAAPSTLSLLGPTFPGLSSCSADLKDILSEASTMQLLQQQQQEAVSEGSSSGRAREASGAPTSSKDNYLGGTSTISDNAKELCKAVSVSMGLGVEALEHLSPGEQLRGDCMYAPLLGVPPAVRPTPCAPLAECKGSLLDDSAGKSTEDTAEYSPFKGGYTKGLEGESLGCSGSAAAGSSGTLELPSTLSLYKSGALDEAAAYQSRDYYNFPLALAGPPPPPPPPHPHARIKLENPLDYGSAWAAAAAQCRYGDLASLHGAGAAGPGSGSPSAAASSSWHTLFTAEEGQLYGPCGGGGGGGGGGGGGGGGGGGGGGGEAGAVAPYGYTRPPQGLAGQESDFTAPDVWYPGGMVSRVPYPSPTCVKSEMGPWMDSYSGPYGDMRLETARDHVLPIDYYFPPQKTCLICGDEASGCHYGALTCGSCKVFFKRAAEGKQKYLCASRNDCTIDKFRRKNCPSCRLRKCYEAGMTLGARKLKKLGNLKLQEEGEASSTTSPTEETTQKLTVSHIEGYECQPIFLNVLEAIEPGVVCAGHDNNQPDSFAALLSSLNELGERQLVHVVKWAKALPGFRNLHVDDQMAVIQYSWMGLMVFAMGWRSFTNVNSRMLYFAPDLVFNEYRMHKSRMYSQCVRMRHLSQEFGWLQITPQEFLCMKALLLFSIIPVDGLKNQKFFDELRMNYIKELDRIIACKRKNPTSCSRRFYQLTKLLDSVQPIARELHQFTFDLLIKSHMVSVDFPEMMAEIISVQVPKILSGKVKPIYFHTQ

OC(CCN1CCCCC1)(c1ccccc1)C1CCCCC1 (stereo unspecified)
active: [9] 26.6 µM
not listed: [13] | [14] | [15] | [16] | [17] | [18] | [19]
inactive: all other assays above

COCCO
not listed: [5] | [17] | [18] | [19]
inactive: all other assays above

CN1CCC[C@@H]1c1cccnc1
not listed: [13] | [14] | [15] | [17] | [18] | [19]
inactive: all other assays above

NCCCN(CCO)CCO
not listed: [5] | [11] | [14] | [15]
inactive: all other assays above

CC(C)(C)c1cc(CO)cc(C(C)(C)C)c1O
inactive: [1] | [2] | [3] | [4] | [13] | [6] | [7] | [14] | [12]
active: [9] 31.2 µM | [10] 22.1 µM

C[Si](C)O[Si](C)(C)O[Si](C)(C)O[Si](C)C
not listed: [5] | [15] | [17] | [18] | [19]
inactive: all other assays above

CC(=O)OCCc1ccccc1
not listed: [5] | [14] | [17] | [18] | [19]
inactive: all other assays above

CC(C)(C)c1cc(CCC(=O)OCC(COC(=O)CCc2cc(C(C)(C)C)c(O)c(C(C)(C)C)c2)(COC(=O)CCc2cc(C(C)(C)C)c(O)c(C(C)(C)C)c2)COC(=O)CCc2cc(C(C)(C)C)c(O)c(C(C)(C)C)c2)cc(C(C)(C)C)c1O
not listed: [6] | [10] | [13] | [14] | [17] | [18] | [19]
inactive: all other assays above
